Laboratory results reported in PubChem BioAssay (NCI).
Several values for one entry are separate records, joined by “and”; a condition that tells them apart may be missing. Equal entries are not always repeated. Compounds without any hit were thinned out: in the full panel of roughly 83,000, 20% have a hit.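 Compound tested at a single concentration for 48 hours in 96-well plates; a percent growth value below 10 was scored as active.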 Unmarked numbers belong to inactive results. Activity calls are given as the source filed them.

How the values were obtained:
Experiment in all cases: NCI-60 one-dose screen, 48 h (100 = growth as untreated, 0 = no growth, -100 = all killed)
Details in all cases: 10 µM unless noted
NCI-H23 lung = system: NCI-H23 lung
NCI-H226 lung = system: NCI-H226 lung
NCI-H322M lung = system: NCI-H322M lung
NCI-H460 lung = system: NCI-H460 lung
HOP-92 NSCLC = system: HOP-92 NSCLC
NCI-H522 lung = system: NCI-H522 lung
786-0 renal = system: 786-0 renal
COLO 205 colon = system: COLO 205 colon
DU-145 prostate = system: DU-145 prostate
K-562 leukemia = system: K-562 leukemia
MALME-3M melanoma = system: MALME-3M melanoma
MDA-MB-231 breast = system: MDA-MB-231 breast
RXF 393 renal = system: RXF 393 renal
SF-268 CNS = system: SF-268 CNS
SF-295 CNS = system: SF-295 CNS
SF-539 CNS = system: SF-539 CNS
UACC-257 melanoma = system: UACC-257 melanoma
M14 melanoma = system: M14 melanoma
A549/ATCC NSCLC = system: A549/ATCC NSCLC
HOP-62 NSCLC = system: HOP-62 NSCLC

| Compound | growth (NCI-H23 lung) | growth (NCI-H226 lung) | growth (NCI-H322M lung) | growth (NCI-H460 lung) | growth (HOP-92 NSCLC) | growth (NCI-H522 lung) | growth (786-0 renal) | growth (COLO 205 colon) | growth (DU-145 prostate) | growth (K-562 leukemia) | growth (MALME-3M melanoma) | growth (MDA-MB-231 breast) | growth (RXF 393 renal) | growth (SF-268 CNS) | growth (SF-295 CNS) | growth (SF-539 CNS) | growth (UACC-257 melanoma) | growth (M14 melanoma) | growth (A549/ATCC NSCLC) | growth (HOP-62 NSCLC) |
| --- | --- | --- | --- | --- | --- | --- | --- | --- | --- | --- | --- | --- | --- | --- | --- | --- | --- | --- | --- | --- |
| CC1(C)C2CCC1(CS(=O)(=O)O)C(=O)C2 (stereo unspecified) | 108% and 105% | 128% and 102% | 90.2% and 99.1% | 111% and 108% | 66.9% and 99.9% | 95.4% and 107% | 101% and 98.8% | 92.9% and 132% | 109% and 125% | 99.8% and 123% | 85.1% and 105% | 94.9% and 108% | 137% and 123% | 107% and 105% | 101% and 100% | 91% and 112% | 99.5% and 96.6% | 98% and 105% |  |  |
| CCC(Br)(CC)C(=O)NC(N)=O | 108% | 96.4% | 106% | 103% | 103% | 105% | 107% | 108% | 107% | 105% | 106% | 121% | 114% | 102% | 97.7% | 89.9% | 104% | 102% | 104% |  |
| O=C=Nc1ccc(Br)cc1 | 101% | 98.8% | 100% | 103% |  | 100% | 95.5% |  | 107% | 99.6% | 108% | 108% | 103% | 111% | 94.8% | 110% | 110% | 100% |  | 119% |
| O=C1NC(=O)C(=C/C=C/c2ccccc2)C(=O)N1 | -49% (active) | 62.7% | 97% | 33.1% |  | 6.24% (active) | -25.4% (active) | -47.1% (active) |  | 8.24% (active) | -4.86% (active) | 3.87% (active) | -91.5% (active) | 30% | 97.8% | 27.4% | 38.7% | -20.5% (active) |  | 48.2% |
| CC1(C)CN=C(NN=C(/C=C/c2ccc(C(F)(F)F)cc2)/C=C/c2ccc(C(F)(F)F)cc2)NC1 | -43% (active) | -15.1% (active) | 31.4% | -54% (active) |  | -76.6% (active) | -90.2% (active) | -91.6% (active) | -13.7% (active) | -37.5% (active) | -58.8% (active) | -83.1% (active) |  | -34.5% (active) | -70.8% (active) | -78.4% (active) | -45.9% (active) | -71.7% (active) |  | -85.5% (active) |
| O=[N+]([O-])c1c(Cl)cc(Cl)c([N+](=O)[O-])c1Cl | 98.3% | 117% | 119% | 95.8% | 99.6% | 36.6% | 126% | 96% | 81.3% | 103% | 175% | 110% | 131% | 96% |  | 110% | 62.9% | 97.2% | 108% |  |
| Cc1c2ccncc2c(C)c2c1[nH]c1ccccc12 | -79.5% (active) | -0.884% (active) | -83.3% (active) | -69.2% (active) |  | -50.6% (active) | -95.9% (active) | -87.1% (active) | -97.8% (active) | 3.9% (active) | -77.8% (active) | -68.9% (active) | -87.3% (active) | -77.1% (active) | -84.7% (active) | -93.6% (active) | -62.1% (active) | -89.9% (active) | -65.4% (active) |  |
| Nc1nc(=S)nc(N)[nH]1 | 89.5% | 96.9% | 102% | 111% |  | 75.5% | 88.6% |  | 113% | 103% | 102% | 92.1% | 101% | 93.3% | 95.9% | 97.1% | 87.2% | 89.5% |  | 89% |
